biological target: FAM181B; assay: pooled miR-30 sensor sort-seq; sequence = guide strand; settings: shRNA

Row | Sequence | sensor-assay potency score (higher = more potent)
1 | TTGTGATTAAACAATCCCCAAC | -1.56
2 | TGAAGCTGAGTAGATCGCGGGT | -0.406
3 | TTCACCTTCCGCTTCGACTTGC | 0.326
4 | TACACTAAATACACTGACCTTC | -0.096
5 | TTCTTGACTCCTCTGGTCCAGT | -0.871
6 | TCATCGTCCTCGAAACAGCAGC | -1.07
7 | TAAATACACTGACCTTCGCTGA | -0.839
8 | TTTTGTTTTAACACTTGAGGTT | 0.0361
9 | TTGTTTTAACACTTGAGGTTGT | 0.449
10 | TTGATGTTGCTGGACGCCGAGT | -1.34
11 | TTGGTTTCTTGACTCCTCTGGT | 0.637
12 | TTTGTTTTAACACTTGAGGTTG | -0.289

biological target: FAM194A; assay: as above; settings: shRNA

Row | Sequence | sensor-assay potency score (higher = more potent)
13 | TTTTCTTTTGCCTTGAGTCTGT | 0.354
14 | TTTATCAGACAAATCTTGGAGC | -0.442
15 | TTAAGCGCTTTGAATCATCTTC | -0.166
16 | TTATTGTCTTCATTATATCTTG | -0.455
17 | TTGTCTTGTTCTAAGATGCGGA | -0.227
18 | TACAATGTCATCAATTATCTGT | 0.418

Reference: the OligoGym collection
